The record followed here is PubChem BioAssay (NCI).

Holding throughout (assay): NCI-60 one-dose screen, 48 h (100 = growth as untreated, 0 = no growth, -100 = all killed)
One test relates to NCI-H23 lung. To be noted: 10 µM unless noted.
A further test concerns NCI-H226 lung. To be noted: 10 µM unless noted.
The next test has as its system NCI-H322M lung. To be noted: 10 µM unless noted.
Another test relates to HOP-62 NSCLC. To be noted: 10 µM unless noted.
A further test concerns NCI-H460 lung. To be noted: 10 µM unless noted.
The subject of a further test is HOP-92 NSCLC. To be noted: 10 µM unless noted.
The test system of another test is NCI-H522 lung. To be noted: 10 µM unless noted.
A further test concerns A549/ATCC NSCLC. To be noted: 10 µM unless noted.
The subject of the next test is 786-0 renal. To be noted: 10 µM unless noted.
Another test concerns COLO 205 colon. To be noted: 10 µM unless noted.
A further test deals with DU-145 prostate. To be noted: 10 µM unless noted.
Another test deals with K-562 leukemia. To be noted: 10 µM unless noted.
The test system of the next test is MALME-3M melanoma. To be noted: 10 µM unless noted.
A further test relates to MDA-MB-231 breast. To be noted: 10 µM unless noted.
The subject of a further test is RXF 393 renal. To be noted: 10 µM unless noted.
The test system of the next test is SF-268 CNS. To be noted: 10 µM unless noted.
In the next test the test system is SF-295 CNS. To be noted: 10 µM unless noted.
Another test concerns SF-539 CNS. To be noted: 10 µM unless noted.
In the next test the test system is UACC-257 melanoma. To be noted: 10 µM.
For a further test, the system named is M14 melanoma. To be noted: 10 µM unless noted.

This is part of a sample that, as a whole, favours compounds with a hit. Of some 83,000 tested, about 20% had one in any assay.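 Step 1: grow cells in 96-well plates. Step 2: add test compound at a single concentration. Step 3: incubate 48 h. Step 4: record percent growth.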 Unmarked numbers belong to inactive results. Calls of active or inactive are those of the source. Rule for the calls: active = growth percent below 10; inactive = the rest.

Regarding `Nc1nc(-c2cccc([N+](=O)[O-])c2)c(N=Nc2ccccc2Cl)s1`, the growth with NCI-H23 lung was 60.8%; with NCI-H226 lung it was 70.4%; with NCI-H322M lung, 86.3%; in the test with HOP-62 NSCLC, 56.1%; in the test on NCI-H460 lung, 41%; in the test on HOP-92 NSCLC, 31.8%. Further, the growth in the test with NCI-H522 lung was 60.1%; in the test on A549/ATCC NSCLC, 51.8%; in the test on 786-0 renal it was 52.6%; with COLO 205 colon it was 93.1%; with DU-145 prostate it was 52.6%; in the test with K-562 leukemia, 52.5%. For the same molecule, the growth is 111% with MALME-3M melanoma; 54.1% in the test with MDA-MB-231 breast; -13.6% (active) in the test on RXF 393 renal; 68.4% in the test with SF-268 CNS; 70.8% in the test on SF-295 CNS; 17.8% with SF-539 CNS. The growth with UACC-257 melanoma was 104%; in the test on M14 melanoma, 77.7%.
In the case of `CC1(C)CC[C@]2(C(=O)O)CC[C@]3(C)C(=CCC4[C@@]5(C)C[C@@H](O)[C@@H]6OC(c7ccccc7O)OC[C@@]6(C)C5CC[C@]43C)C2C1` (stereo not given in full), the growth is 58.2% in the test on NCI-H23 lung; 87% with NCI-H226 lung; 40.5% in the test on NCI-H322M lung; 45.6% with HOP-62 NSCLC; 46% with NCI-H460 lung; 52% with HOP-92 NSCLC. In addition, the growth in the test on NCI-H522 lung was 53.6%; in the test with A549/ATCC NSCLC it was 27.7%; in the test with 786-0 renal, 22.2%; in the test with COLO 205 colon, 29.7%; in the test on DU-145 prostate it was 44.1%; in the test on K-562 leukemia, 40.6%. Moreover, the growth in the test with MALME-3M melanoma is 83.9%; in the test with MDA-MB-231 breast it was 82.5%; in the test with RXF 393 renal, 76.9%; in the test on SF-268 CNS, 56%; with SF-295 CNS it was 30.2%; with SF-539 CNS, 63.7%. Moreover, the figures for the growth in the test on UACC-257 melanoma and in the test with M14 melanoma were 93.7% and 43.3%, respectively.
As to `CC(=O)Nc1nc2c(s1)C1=CC[C@H]3[C@@H]4CC[C@H](C(C)=O)[C@@]4(C)CC[C@@H]3[C@@]1(C)CC2`, the growth in the test on NCI-H23 lung is 81.2%; in the test with NCI-H226 lung it was 94.8%; in the test with NCI-H322M lung, 77.1%; in the test on HOP-62 NSCLC it was 62.8%; in the test with NCI-H460 lung, 64.4%; in the test on HOP-92 NSCLC, 105%. The growth with NCI-H522 lung is 90.8%; in the test on A549/ATCC NSCLC it was 51.7%; with 786-0 renal it was 25%; with COLO 205 colon it was 57%; in the test on DU-145 prostate, 85.9%; in the test with K-562 leukemia it was 8.05% (active). Further, the growth was 72.6% with MALME-3M melanoma; 57.7% in the test with MDA-MB-231 breast; -29.3% (active) in the test on RXF 393 renal; 90.2% in the test on SF-268 CNS; -16.9% (active) in the test on SF-295 CNS; 40.2% with SF-539 CNS. For the same molecule, the growth in the test with UACC-257 melanoma is 73.2%; in the test on M14 melanoma, 87%.
With `CNC(=O)c1c(NC(=O)c2ccc(F)cc2F)sc2c1CCC(=O)C2`, the growth with NCI-H23 lung is 5.55% (active); in the test with NCI-H226 lung, 15.7%; in the test on NCI-H322M lung, 33.3%; in the test on HOP-62 NSCLC, 16.3%; with NCI-H460 lung, 1.92% (active); in the test with HOP-92 NSCLC it was -34% (active). The growth in the test on NCI-H522 lung is -10.1% (active); in the test on A549/ATCC NSCLC, 13.1%; in the test with 786-0 renal, 24%; in the test with COLO 205 colon it was -74% (active); in the test with DU-145 prostate, 66.4%; in the test on K-562 leukemia it was 12.7%. Also, the growth with MALME-3M melanoma is -9.54% (active); in the test on MDA-MB-231 breast, -16.6% (active); in the test on RXF 393 renal it was -28.9% (active); in the test with SF-268 CNS, 20.3%; in the test on SF-295 CNS it was -3.76% (active); with SF-539 CNS, -28.6% (active). Also, the growth was -2.26% (active) with UACC-257 melanoma and 19.3% with M14 melanoma.
Consider `CCOC(=O)c1c(NCC(=O)Nc2ccc(Br)cc2)sc2c1CCCC2`, for which the growth in the test on NCI-H23 lung is 26.3%; in the test on NCI-H226 lung, 40.7%; in the test with NCI-H322M lung, 85.6%; in the test with HOP-62 NSCLC it was 69.2%; in the test on NCI-H460 lung, 68.9%; in the test on HOP-92 NSCLC, 67.7%. For the same molecule, the growth in the test on NCI-H522 lung was -48.8% (active); with A549/ATCC NSCLC, 73.2%; in the test on 786-0 renal it was 21.2%; in the test on COLO 205 colon, 33.3%; in the test on DU-145 prostate, 66.7%; with K-562 leukemia it was 10.8%. Further, the growth was 21.7% in the test with MALME-3M melanoma; 36.5% with MDA-MB-231 breast; -50.1% (active) with RXF 393 renal; 58.4% with SF-268 CNS; 39.1% in the test on SF-295 CNS; 12% in the test on SF-539 CNS. In addition, the values for the growth in the test with UACC-257 melanoma and with M14 melanoma were 76.2% and 46.3%, respectively.
With `CCOC(=O)/C=c1\sc2n(c1=O)C1C(NN=2)N(CC)C(=O)N1CC` (stereo not given), the growth in the test with NCI-H23 lung was 79.6%; in the test with NCI-H226 lung, 81.2%; with NCI-H322M lung, 78.9%; with HOP-62 NSCLC, 71.6%; with NCI-H460 lung, 37.8%; with HOP-92 NSCLC, 75.3%. Also, the growth in the test on NCI-H522 lung was 33.3%; in the test on A549/ATCC NSCLC, 62.1%; in the test on 786-0 renal, 63%; with COLO 205 colon, 51.3%; with DU-145 prostate, 75.3%; in the test with K-562 leukemia, 24.1%. Also, the growth with MALME-3M melanoma is 49.1%; with MDA-MB-231 breast, 66.8%; with RXF 393 renal, 70.2%; with SF-268 CNS, 81.1%; with SF-295 CNS, 46%; with SF-539 CNS, 54.4%. The growth was 71.5% with UACC-257 melanoma and 44.7% in the test with M14 melanoma.
On to `Clc1ccc(-c2csc(N/N=C/c3nc4ccccc4n3C3CC3)n2)cc1`, for which the growth with NCI-H23 lung was 98.5%; with NCI-H226 lung, 91.5%; with NCI-H322M lung, 98.5%; in the test on HOP-62 NSCLC, 106%; in the test on NCI-H460 lung, 105%; with HOP-92 NSCLC it was 105%. Moreover, the growth is 93% with NCI-H522 lung; 95.5% with A549/ATCC NSCLC; 109% in the test with 786-0 renal; 104% in the test on COLO 205 colon; 113% in the test on DU-145 prostate; 107% with K-562 leukemia. Moreover, the growth in the test on MALME-3M melanoma is 96.3%; with MDA-MB-231 breast, 96.7%; in the test on RXF 393 renal, 107%; with SF-268 CNS, 94.7%; in the test on SF-295 CNS it was 96.5%; in the test with SF-539 CNS, 99.4%. The growth in the test on UACC-257 melanoma was 91%; with M14 melanoma, 91.9%.
